Epigenetic derep: derepresses silenced GFP reporter in murine cells | murine LDR cells, GFP reporter derepression, 30 h | Potency, µM (top dose mostly 53.9 µM), usual class: activators | 280,000 compounds, 0.2% hits; also: nearly all actives have a fitted effect of over 60% in size
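Murine LDR cells bearing a silenced CMV-driven GFP reporter were exposed to compound for 30 h at 37 C. After PBS washes, GFP-positive cells (20-120 um objects) counted by laser-scanning microplate cytometry.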
Vif-APOBEC3G blk: inhibitors of Vif-APOBEC3G interaction. AID 602310. Potency, µM (highest dose often 46.1 µM), actives largely listed as inhibitors. 410,000 compounds, 0.076% hits. Q9HC16. HeLa A3G-eYFP + Vif (tagged APOBEC3G with the HIV-1 protein that degrades it), YFP fluorescence, overnight; also: nearly all actives have a fitted effect of over 60% in size
Target sequence (Q9HC16 whole entry, looked up): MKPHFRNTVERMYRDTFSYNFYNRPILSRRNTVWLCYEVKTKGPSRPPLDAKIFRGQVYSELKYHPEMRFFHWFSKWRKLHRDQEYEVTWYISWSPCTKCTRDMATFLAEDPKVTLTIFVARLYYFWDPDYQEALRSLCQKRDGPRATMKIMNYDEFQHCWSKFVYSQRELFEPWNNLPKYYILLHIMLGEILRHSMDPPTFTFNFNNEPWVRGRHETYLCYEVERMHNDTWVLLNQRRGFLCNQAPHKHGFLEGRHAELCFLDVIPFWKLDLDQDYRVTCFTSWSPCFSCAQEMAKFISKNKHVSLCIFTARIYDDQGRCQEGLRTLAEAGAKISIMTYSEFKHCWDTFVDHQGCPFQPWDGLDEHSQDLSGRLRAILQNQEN
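HeLa cells stably expressing Vif and C-terminally eYFP-tagged A3G, seeded overnight at 37 deg C, then exposed to compound by pintool overnight at 37 deg C. Rise in yellow fluorescence (Ex 488/Em 500-530, Acumen) marks blocked Vif-driven A3G degradation.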
Vif-APOBEC3F blk: inhibitors of Vif-A3F interaction | HeLa A3F-eYFP + Vif (tagged APOBEC3F with the HIV-1 protein that degrades it), YFP fluorescence increase | Potency, µM (top dose mostly 46.1 µM) | 390,000 compounds, 0.2% hits | AID 602313; also: nearly all actives have a fitted effect of over 65% in size
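HeLa cells stably expressing Vif plus C-terminally eYFP-tagged A3F were seeded, incubated overnight at 37 deg C, dosed with compound, incubated overnight again at 37 deg C. Yellow fluorescence (Ex 488/Em 500-530) reported blocked Vif-mediated A3F-eYFP degradation.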
Hits are given with their value; 0 = inactive; ? = inconclusive; - = not tested or not shown. Sampled rows, rich in hits. Any-hit rate of the full collection: about 0.34%. Calls follow the shape of the dose curve; as a rule, active = well fitted curve in the direction sought with a large enough effect; inconclusive = small, poorly fitted or top-dose-only effect, or another doubt; inactive = no such curve, though single readings can be large; an effect the other way counts as inactive or inconclusive.

SMILES | Epigenetic derep | Vif-APOBEC3G blk | Vif-APOBEC3F blk
CCCSC1=NC2(CCN(C(=O)NC3CCCCC3)CC2)N=C1c1ccc(OC)cc1 | 0 | 0 | 0
O=Nc1c(O)[nH]c2ccc(F)cc12 | 0 | 0 | 0
O=C(Cn1c2ccccc2c(=O)c2ccccc21)N/N=C/c1cc([N+](=O)[O-])ccc1N1CCCCCC1 | 20µM | 0 | 0
CN(C)c1ccc(/C=C/c2nccc3ccccc23)cc1 | - | 11.2µM | -
Cc1ccc(C)c(S(=O)(=O)/N=C2\C=C(NS(=O)(=O)c3ccccc3)C(=O)c3ccccc32)c1 | - | 0 | 0
COc1cc(/C=C2\C(=N)N3N=C(S(C)(=O)=O)SC3=NC2=O)ccc1OC(=O)c1ccco1 | - | 0 | 7.08µM
O=C(Cn1c(O)c(N=NC(=O)c2ccncc2)c2ccccc21)Nc1ccccc1 | 0 | 0 | 0
COc1ccc(N2CCN(S(=O)(=O)c3ccc(OC)c(-c4noc(C)n4)c3)CC2)cc1 | 5µM | 0 | 0
N#Cc1c(C(F)(F)F)cc(-c2cccs2)nc1SCC(=O)Nc1cccc(Br)c1 | 10µM | ? | ?
CCCCCN1CC(=O)N2Cc3[nH]c4ccccc4c3C[C@H]2C1=O | - | 0 | 0
CC1CCN(S(=O)(=O)c2nnc(NC(=O)c3cccc(F)c3)s2)CC1 | 12.6µM | 0 | 0
CN1C(=O)/C(=C/c2ccccc2OCc2ccc(F)cc2)N(C)C1=S | 0 | 0 | 3.5µM
Cc1ccc2c(c1)c(/C=C/c1cc[n+](C)cc1)c(C)n2C | - | ? | 0
CCCCCCCCNc1ccc(/C=C/c2ccnc3ccccc23)cc1 | - | 0 | -
O=C(COc1ccc(Cl)cc1)NCCc1csc(-c2ccc(F)cc2)n1 | 0 | 0 | 0
CC(C)(C)n1ncc2c(=O)n(Cc3ccc(F)c(C(F)(F)F)c3)cnc21 | - | 0 | -
CCN1CCN(C2=CC3=CC(=C(C#N)C#N)CCC3CC2)CC1 (centres undefined) | 1.41µM | 0 | ?
Cc1cc(N2CCCC2)ccc1/C=C1\NC(=S)N(C)C1=O | ? | ? | 6.31µM
CC(C)(C)n1ncc2c(=O)n(Cc3c(Cl)ccc(Cl)c3Cl)cnc21 | - | 0 | -
C/C(O)=C/c1nc2ccccc2[nH]c1=O | 0 | 0 | 0
CN(C)c1ccc(CCc2ccnc3ccccc23)cc1 | - | 0 | -
CCN(CC)c1ccc(C=NNc2ccc([N+](=O)[O-])cn2)cc1 | - | ? | 3.5µM
COC(=O)c1c(NC(=O)c2ccc(S(=O)(=O)N3CC(C)OC(C)C3)cc2)sc2c1CCN(C)C2 (centres undefined) | - | 0 | ?
COc1ccc(/C=N/NC(=O)c2cccnc2)cc1CSc1ccccn1 | 0 | 7.1µM | 0
COc1ccc(C2Nc3ccccc3C(=O)N2Cc2ccccc2)cc1COc1ccccc1F (centres undefined) | - | 0 | -
SMILES | Epigenetic derep | Vif-APOBEC3G blk | Vif-APOBEC3F blk
CCC(=O)NC(=S)Nc1cccc(Cl)c1N1CCCC1 | 0 | 0 | 10µM
Ic1ccc(Nc2nc(NCCN3CCOCC3)nc(N3CCCC3)n2)cc1 | - | 0 | -
Cc1ccc(/C=C(\C#N)C(=O)Nc2c(C)cccc2C)s1 | 0 | 0 | 0
CCOc1cc(/C=C2/C(=N)N3C(=NC2=O)SN=C3S(C)(=O)=O)ccc1OS(=O)(=O)c1ccccc1 | - | 0 | 0
CN1CCc2c(sc3c2C(=O)NC(c2ccco2)N3)C1 (centres undefined) | 0 | 0 | 0
CNC(=O)c1c(NC(=O)c2ccc(S(=O)(=O)N3CCCc4ccccc43)cc2)sc2c1CCN(C)C2 | 22.4µM | 0 | ?
Cc1c(O)c2c(c(C(=O)/C=C/c3ccccc3)c1O)OC(C)(C)C=C2 | - | 0 | -
CNC(=O)c1c(NC(=O)c2ccc(S(=O)(=O)N3CCCCC3)cc2)sc2c1CCN(C(C)C)C2 | - | 0 | ?
CC[n+]1ccccc1/C=C1\Sc2ccc(C)cc2N1C | - | ? | 22µM
CC1CC(C)(C)Nc2ccc(OC(=O)c3ccco3)cc21 (centres undefined) | ? | 22.4µM | 31.6µM
O=[N+]([O-])c1ccc(/C=N/NC(=S)Nc2ccc(Cl)cc2Cl)s1 | 22µM | ? | 0
O=[N+]([O-])c1ccc(C=CC=Cc2ccccc2)cc1 | - | 0 | 0
COc1ccc2c(c1)O[C@H](c1ccc3c(c1)OCO3)[C@@H](OC(=O)NCCOc1ccccc1)C2=O | 0 | - | -
CC[N+](C)(C(=O)O)/C(=C\c1ccccc1)c1ccnc2ccccc12 (centres undefined) | - | 11.2µM | -
Cc1cc(C(F)(F)F)c(C#N)c(SCC(=O)Nc2nc3ccccc3s2)n1 | 0 | ? | 22µM
O=[N+]([O-])c1cc2cccnc2c2ncccc12 | 0 | 0 | ?
CCN(CC)c1ccc(/C=C(/C#N)c2nc3ccccc3[nH]2)c(OC(C)C)c1 | 13µM | ? | ?
CC(C)NC(=S)N/N=C/c1sc(N2CCCCC2)nc1-c1cccs1 | ? | ? | 11.2µM
Cc1ccc(-n2c(C)cc(/C=C3\SC(=O)NC3=O)c2C)cc1 | - | 0 | 0
c1cc2c3c(c1)CCCN3CCC2 | - | 0 | -
CC(=O)c1ccc(NC(=O)c2cc(C3CC3)nc3c2c(C)nn3-c2ccc(C)cc2)cc1 | 0 | 0 | 0
CCCCCCCC/C=C\CCCCCCCC(=O)NCCc1ccc(O)c(O)c1 | ? | 0 | 0
Cc1cc(SCC#N)nc2ccccc12 | 0 | 0 | 0
CN(C)CCNc1ccc(CO)c2sc3ccc(O)cc3c(=O)c12 | - | 0 | 0
O=C(NC1CCCCC1)c1ccc2c(c1)N(Cc1cccc(Cl)c1)C(=O)c1ccccc1S2=O (centres undefined) | 0 | 0 | 0
SMILES | Epigenetic derep | Vif-APOBEC3G blk | Vif-APOBEC3F blk
COCc1cc(CN2CCCC2)c(O)c2ncccc12 | 0 | 0 | 0
CCOc1ccc(CNS(=O)(=O)c2ccc3c(c2)CCCN3C(C)=O)cc1OC | 0 | 0 | 0
CCOC(=O)c1cnn(-c2ccc(C(=O)Nc3cccc(C(C)=O)c3)cc2)c1N | 0 | 0 | 0
O=C(Nc1ccc(S(=O)(=O)Nc2nccs2)cc1)c1cccc(N2C(=O)c3ccccc3C2=O)c1 | 0 | 0 | 0
N#CC(=Cc1ccnc2ccccc12)c1ccccc1 | - | 0 | 0
COc1cc(/C=C(\CC(=O)O)c2nc3ccccc3s2)ccc1OCC(=O)Nc1ccccc1F | - | 0 | 0
